TcdB inh: inhibitors of Clostridioides difficile toxin B glycohydrolase; P18177; TcdB glycohydrolase enzymatic assay, plate reader; inhibition, % at 9.99 µM; hit rate 0.24% among 350,000; AID 652162; in the data active = inhibition above about 10%
BioA inh-1: inhibitors of Mycobacterium tuberculosis BioA enzyme | purified M. tuberculosis BioA enzyme, plate reader | inhibition, % at 9.99 µM | hit rate 0.096% among 360,000 | AID 602481; in the data active = inhibition above about 40%; inconclusive = no clear call, values can overlap the other calls
Vc quorum ag: induces V. cholerae light production without autoinducers; V. cholerae BH1578 lux reporter, luminescence, 6 h; activation, % at 18.7 µM; hit rate 0.16% among 350,000; AID 588436; in the data active = activation mostly above about 9.7%, no sharp cut-off; inconclusive = no clear call, values can overlap the other calls; inactive = mostly below about 3.7%
FadD28 FP inh: blocks FadD28 binding to the bisubstrate probe; fluorescence polarization; inhibition, % at 12.5 µM; hit rate 0.22% among 360,000; in the data active = inhibition above about 8.5%, passing the limit was not always enough; inconclusive = no clear call, values can overlap the other calls
BioA inh-2: inhibitors of Mycobacterium tuberculosis BioA enzyme | shares compounds with BioA inh-1 | purified BioA enzyme, plate reader, dose response | max activity, % | 310 tested, under 10 active | AID 651679;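 note: top concentration of the dilution series was 10 µM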
HepG2 tox 2: cytotoxicity in HepG2 cells. shares compounds with BioA inh-1. max activity, %. AID 651898. 310 tested, under 10 active. plate reader
3T3 cytotox 5: kills NIH3T3 cells; shares compounds with BioA inh-1; NIH3T3 cytotoxicity, plate reader; activity change, negative = cytotoxicity, % at 26 µM; 310 tested, under 10 active; AID 651900
Large screens that a line does not name were inactive (follow-up assays come after a bar, where shown). In the library only some 0.54% were active in any assay of this set; here they are far more common. Unless noted, the rule behind the calls is not given here.

O=C(NC[C@H]1CC[C@@H]2[C@@H](CN2C(=O)CN2CCOCC2)O1)NC1CCCCC1	none (no result: BioA inh-1, Vc quorum ag, FadD28 FP inh)
COC(=O)C[C@H]1CC[C@@H]2[C@H](COC[C@@H](O)CN2C(=O)Nc2cccc(F)c2)O1	BioA inh-1 42 (no result: Vc quorum ag, FadD28 FP inh) | BioA inh-2 inactive | HepG2 tox 2 inactive | 3T3 cytotox 5 inactive
CNC(=O)C[C@H]1CC[C@@H]2[C@H](COC[C@@H](O)CN2C(=O)Nc2cccc(OC)c2)O1	BioA inh-1 77 (no result: Vc quorum ag, FadD28 FP inh) | BioA inh-2 inactive | HepG2 tox 2 inactive | 3T3 cytotox 5 inactive
CC(=O)c1ccc(C(=O)NC2CCCN(Cc3ccccc3F)C2)s1 (configuration not stated)	BioA inh-1 46 | BioA inh-2 inactive | HepG2 tox 2 inactive | 3T3 cytotox 5 inactive
COc1ccc(F)cc1C(=O)C1CCCN(C(=O)c2ccc(C(C)=O)s2)C1 (configuration not stated)	BioA inh-1 71 | BioA inh-2 inactive | HepG2 tox 2 inactive | 3T3 cytotox 5 inactive
CCCNC(=O)N[C@@H]1CC[C@H](CC(=O)N2CCN(C)CC2)O[C@@H]1CO	none (no result: Vc quorum ag, FadD28 FP inh)
C[C@@H]1CCCCO[C@@H](CN(C)S(=O)(=O)c2ccc(F)cc2)[C@H](C)CN([C@@H](C)CO)C(=O)c2cc(NS(=O)(=O)c3ccc(F)cc3)ccc2O1	none (no result: TcdB inh, Vc quorum ag, FadD28 FP inh)
CC(=O)c1ccc(C(=O)N2CCCC(Nc3ccccc3)C2)s1 (configuration not stated)	BioA inh-1 64, FadD28 FP inh inconclusive | BioA inh-2 inactive | HepG2 tox 2 inactive | 3T3 cytotox 5 inactive
C[C@@H]1CCCCO[C@@H](CN(C)C(=O)C2CCCCC2)[C@H](C)CN([C@H](C)CO)C(=O)c2cc(NC(=O)NC3CCCCC3)ccc2O1	none (no result: Vc quorum ag, FadD28 FP inh)
CNc1cc(Cl)nc(SC)n1	none (no result: BioA inh-1)
CO[C@@H]1CN(C)C(=O)c2cc(NC(=O)c3cccc(F)c3)ccc2OC[C@H](C)N(CC2CC2)C[C@H]1C	none (no result: Vc quorum ag, FadD28 FP inh)
COc1cccc(-c2ccc(C3[C@H]4CNC[C@@H]3N4S(=O)(=O)c3cccc(Cl)c3)cc2)c1 (some centres not stated)	none (no result: BioA inh-1, Vc quorum ag, FadD28 FP inh)
Cc1noc(C)c1NC(=O)N(C)C[C@@H]1OCCCC[C@H](C)Oc2ccc(NC(=O)Nc3cccc4ccccc34)cc2C(=O)N([C@@H](C)CO)C[C@H]1C	none (no result: TcdB inh, Vc quorum ag, FadD28 FP inh)
O=C(Cn1cccc1C(=O)c1ccccc1)NCCN1CCOCC1	none (no result: TcdB inh)
CC(=O)c1ccc(C(=O)N2CCCC(C(=O)c3ccc(Cl)cc3)C2)s1 (configuration not stated)	BioA inh-1 49 | BioA inh-2 inactive | HepG2 tox 2 inactive | 3T3 cytotox 5 inactive

From PubChem
